# Measurements from PubChem BioAssay AID485317 (Broad Institute, 2010).
# The whole screen tested about 290,000 compounds, of which about 11,000 (3.8%) were called active. Many of the other results were omitted from the sample, so actives are more common in it than they were. A number with no mark means an inactive call.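 Rule for the calls: active = mean replicate inhibition above about 79%, with every replicate also reaching it (limit read from the data); inconclusive = only one of the two criteria met; inactive = mean below limit and not every replicate reaching it.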
# Molecular target: FAD-linked sulfhydryl oxidase ALR (Homo sapiens) (UniProt P55789)
# Test: inhibitors of human ALR sulfhydryl oxidase, primary screen, biochemical, H2O2 detection, HRP-luminol luminescence, single point (AID 485317)
# Conditions: purified ALR, DTT oxidation, hits give high values, concentration not given here
# Chain of FAD-linked sulfhydryl oxidase ALR (Homo sapiens) (P55789 whole entry, looked up): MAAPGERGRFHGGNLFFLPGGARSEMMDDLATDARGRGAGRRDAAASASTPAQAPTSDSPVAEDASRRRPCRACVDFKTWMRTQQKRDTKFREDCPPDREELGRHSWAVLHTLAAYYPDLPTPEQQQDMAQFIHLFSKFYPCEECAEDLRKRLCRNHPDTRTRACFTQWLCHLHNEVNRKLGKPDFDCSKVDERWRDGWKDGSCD
row,Structure (SMILES),inhibition
1,COc1ccc(CNCCc2c[nH]c3ccccc23)cc1OC,4.28%
2,COC(=O)C1=C(c2cc3ccccc3s2)C[C@@H]2CC[C@H]1N2C(=O)NC(C)C,16.9%
3,COC(=O)C1=C(c2ccc(F)cc2OCc2ccccc2)C[C@@H]2CC[C@H]1N2C(=O)NCc1ccc(C(C)(C)C)cc1,-8.86%
4,Cc1ccc(-n2c(C)cc(/C=C3\C(=O)NC(=O)N(C)C3=O)c2C)cc1C,-26%
5,COc1ccc(-c2nc(CS(=O)CC(=O)N3CCC4(CC3)OCCO4)c(C)o2)cc1 (stereo not given),98.9% (active)
6,CC(Cc1ccccc1)NCCC(c1ccccc1)c1ccccc1 (stereo not given),-11.9%
7,CC(=O)c1ccc(OC(NC(=O)Cc2ccccc2)C(Cl)(Cl)Cl)cc1 (stereo not given),5.09%
8,C=CC12CN(C)[C@@H]3C4CO[C@H](C[C@H]41)[C@]1(C(=O)Nc4ccccc41)[C@@H]32 (stereo not given in full),-7.63%
9,COC(=O)C1=C(c2ccc(F)cc2OCc2ccccc2)C[C@@H]2CC[C@H]1N2C(=O)NCc1ccc(OC)c(OC)c1,-0.52%
10,O=C1NC(=O)N(Cc2ccco2)C(=O)/C1=C\c1ccc(-c2ccc(F)cc2)o1,13.9%
11,COC(=O)C1=C(c2ccccc2OCc2ccccc2)C[C@@H]2CC[C@H]1N2C(=O)NCc1ccc(OC)cc1,-2.59%
12,Cc1c(C(=O)O)cccc1-n1c(C)cc(/C=C2\C(=O)NC(=O)N(c3ccc4c(c3)OCO4)C2=O)c1C,12.1%
13,COC(=O)C1=C(c2cc3ccccc3s2)C[C@@H]2CC[C@H]1N2C(=O)NCc1cccc2ccccc12,-1.91%
14,COC(=O)C1=C(c2ccc3ccccc3c2)C[C@@H]2CC[C@H]1N2C(=O)NCCO,-28.8%
15,O=[N+]([O-])c1cnc2ccc3ccccc3c2c1,-42.1%
16,CN(C)c1nc(N(C)C)nc(N(C#N)CCCl)n1,96.2% (active)
17,C[C@]12CC[C@H](O)CC1=C([N+](=O)[O-])CC1C2CC[C@@]2(C)C1CC[C@@H]2O (stereo not given in full),1.78%
18,COC(=O)C1=C(c2cc3ccccc3o2)C[C@@H]2CC[C@H]1N2C(=O)NC1CCCCC1,0.528%
19,CN1CCc2cc3c(cc2[C@H]1[C@@H]1OC(=O)c2c1ccc1c2OCO1)OCO3,-8.76%
20,O=c1[nH]c(O)c(C=Nc2cc(F)cc(F)c2)c(=O)[nH]1,-1.04%

row,Structure (SMILES),inhibition
1,Cc1cc(C=C2C(=O)NC(=O)NC2=O)c(C)n1-c1ccncc1,20.8%
2,COC(=O)C1=C(c2ccc(-c3ccccc3)c(F)c2)C[C@@H]2CC[C@H]1N2C(=O)NCc1ccc(F)cc1,-0.106%
3,CCN1CCN(c2nc3c(c(=O)[nH]2)CCC3)CC1,2.56%
4,Fc1ccc(N2CCN(Cc3ccc4c(c3)OCO4)CC2)cc1,76.3% (active)
5,COC(=O)C1=C(c2ccc(C(C)=O)cc2)C[C@@H]2CC[C@H]1N2C(=O)NCCNC(C)=O,4.07%
6,c1ccc(CCN2CCC3(CC2)OCCO3)cc1,0.745%
7,Cc1cccc2c(CCN)c[nH]c12,-8.02%
8,O=C(Cc1ccccc1[N+](=O)[O-])N1CCN(Cc2ccc3c(c2)OCO3)CC1,-25.4%
9,C/C(=N/O)c1ccc2ccc3ccccc3c2c1,99.1% (active)
10,O=C(CCC(=O)N1C[C@H]2C[C@@H](C1)c1cccc(=O)n1C2)NCc1ccccc1C(F)(F)F,-3.58%
11,O=C(O)CCn1cc(C=C2C(=O)NC(=S)NC2=O)c(-c2cccc(Br)c2)n1,99.4% (active)
12,COC(=O)C1=C(c2ccc(F)cc2F)C[C@@H]2CC[C@H]1N2C(=O)NC1CC1,-1.47%
13,Cc1ccc(-c2cc(C(=O)N3CCC4(CC3)OCCO4)no2)cc1,7.33%
14,COC(=O)C1=C(c2ccc(Cl)c(C(F)(F)F)c2)C[C@@H]2CC[C@H]1N2C(=O)NC(C)C,0.07%
15,COC(=O)C1=C(c2ccc(F)cc2OCc2ccccc2)C[C@@H]2CC[C@H]1N2C(=O)NCc1ccc2[nH]ccc2c1,5.75%
16,CN1CCN(/N=C/c2c[nH]c3ccccc23)CC1,79.3% (active)
17,CNCC(O)c1cc(F)c(OCc2ccccc2)c(OCc2ccccc2)c1F (stereo not given),-16.5%
18,COC(=O)C1=C(c2cccc(OCc3ccccc3)c2)C[C@@H]2CC[C@H]1N2C(=O)NNCc1ccccc1,-3.1%
19,COc1ccc(CN2C(=O)NC(=O)/C(=C\c3ccc(OC)c(OC)c3OC)C2=O)cc1,20%
20,Cc1ccccc1NC(=O)COC(=O)c1cc(C)n(C2CC2)c1C,5.99%

row,Structure (SMILES),inhibition
1,COC(=O)C1=C(c2ccc(F)cc2OCc2ccccc2)C[C@@H]2CC[C@H]1N2C(=O)NCc1ccc(Cl)cc1,0.0344%
2,COC(=O)C1=C(c2cccc(OCc3ccccc3)c2)C[C@@H]2CC[C@H]1N2C(=O)NCc1ccc(Br)cc1,-3.06%
3,c1cncc(CNCCc2c[nH]c3ccccc23)c1,10%
4,O=c1c2ccccc2nc(/C=C/c2ccco2)n1-c1ccccc1O,47.2%
5,C/C(CCc1c[nH]c2ccccc12)=N\O,98.1% (active)
6,COC(=O)C1=C(c2c(C)noc2C)C[C@@H]2CC[C@H]1N2C(=O)NCc1ccc2c(c1)OCO2,-6.31%
7,CCC(=O)c1ccc(OCC(=O)N2CCN(CC(=O)Nc3ccc(C)cc3)CC2)cc1,-2.33%
8,COC(=O)C1=C(c2ccc(Cl)c(C(F)(F)F)c2)C[C@@H]2CC[C@H]1N2C(=O)NC1CC1,-18.1%
9,CC(=O)NC(=O)NC(C)Cc1ccccc1 (stereo not given),99.2% (active)
10,C[C@]12CCC3C(CC[C@H]4C[C@@H](O)CC[C@]34C)C1C[C@@H](O)[C@H]2O (stereo not given in full),2.15%
11,C[C@]12CCC3C(CC[C@H]4C[C@@H](O)CC[C@]34C)C1CC[C@@H]2O (stereo not given in full),-1.96%
12,COc1ccc2c(c1)[C@]13CCCCC1C(C2)N(C)CC3 (stereo not given in full),-0.421%
13,COc1ccc(N2C(=O)/C(=C/c3ccco3)C(=O)NC2=S)cc1,97.9% (active)
14,Cc1ccnc(-n2c(C)cc(/C=C3\C(=O)NC(=S)N(C)C3=O)c2C)c1,97.1% (active)
15,Cc1cc(/C=C2/C(=O)NC(=O)N(Cc3ccco3)C2=O)c(C)n1-c1ccc(C(=O)O)cc1,97.6% (active)
16,Oc1cc2c(cc1CN1CCN(c3ccccc3)CC1)OCO2,60.4%
17,NCCc1c[nH]c2ccc(O)cc12,95.8% (active)
18,COC(=O)C1=C(c2ccccc2)C[C@@H]2CC[C@H]1N2C(=O)N1CCCCC1,-3.97%
19,COc1cccc(N2C(=O)NC(=O)/C(=C\c3cn(C)c4ccccc34)C2=O)c1,-2.44%
20,COc1ccc(NC(=O)N2CCC3(CC2)OCCO3)c(OC)c1,-26.4%
